Sm TGR inh: blocks Schistosoma mansoni thioredoxin glutathione reductase; Potency, µM (series often up to 114 µM), most hits filed as inhibitors; purified TGR, DTNB reduction, TNB absorbance 405 nm; Q962Y6; AID 485364; 360,000 tested, 3% active; active = well fitted inhibition curve with a large enough effect; inconclusive = small, poorly fitted or top-dose-only effect; inactive = no such curve, though single readings can be large or run the other way; also: nearly all actives have a fitted effect of over 60% in size
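First, TGR (20 nM dispensed) and NADPH were mixed with compound. Second, a 15 min room-temperature incubation followed. Third, further NADPH and then DTNB were added to start the reaction. Finally, TNB absorbance was monitored kinetically.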
SARS PLP yeast: inhibitors of SARS-CoV papain-like protease in yeast; S. cerevisiae expressing SARS-CoV PLpro, growth rescue; Potency, µM (titrated, usually from 32.9 µM), hits mostly activators; 330,000 tested, 0.19% active; AID 485353; calls by dose curve; also: nearly all actives have a fitted effect of over 55% in size
Numbers stand for hits; - = inactive; ? = inconclusive; . = no result shown. Rows were chosen to be rich in hits. Some 3% of all compounds tested hit in one or more screens of this group.

SMILES	Sm TGR inh	SARS PLP yeast
O=C(COc1cccnc1[N+](=O)[O-])c1ccc(Cl)s1	2µM	-
CC(C)CCNC(=O)c1ccc2c(c1)nc1n2CCCCC1	-	.
CCCCNC(=O)CCCn1c(=O)c2ccccc2n(Cc2cccc(Cl)c2)c1=O	-	.
CCc1nnc(SCc2cccc(Cl)c2)c2cc3sccc3n12	-	.
O=C1c2ccccc2N2C(=O)c3ccccc3C2N1Cc1ccco1 (centres undefined)	14µM	-
CN(C)C=Nc1nc2ccccc2nc1N1CCCC1	39.8µM	-
COc1ccc(C)cc1NS(=O)(=O)c1ccc2oc(=O)c3ncn(C)c3c2c1	-	.
COc1ccc(C(=O)NNc2ncnc3c2cnn3-c2cccc(Cl)c2)cc1OC	-	.
CCOC(=O)[C@H]1[C@H]2COc3ccc(OC)cc3[C@@H]2N2C(=O)CN(Cc3ccc(C)cc3)C(=O)[C@@]12C	-	-
CC(=O)N1CCC2(CC1)OC(=O)C(C)=C2C(=O)Nc1ccccc1C(F)(F)F	-	.
COCCNC(=S)Nc1ccc2nc(N3CCOCC3)cc(C)c2c1	44.7µM	-
O=C(c1ccccc1F)N1c2ncnn2C2(CCCCC2)[C@@H]2CCCC[C@@H]21	-	.
O=C(Nc1ccc(F)cc1)c1cccc(C(=O)Nc2ccc(F)cc2)c1	-	-
Cc1ccc(CNC(=O)c2ccc(CS(=O)Cc3ccccc3Cl)o2)cc1 (centres undefined)	35µM	-
Cc1ccc(C(=O)CSc2nc(-c3ccccc3)nc3c2CCCC3)cc1C	-	.
Cc1ccc(S(=O)(=O)c2cn(CC(=O)Nc3cccc(C)c3)c3cc4c(cc3c2=O)OCO4)cc1	-	.
COc1cccc(CCNC(=O)c2c(O)nc3ccccn3c2=O)c1	-	.
COc1ccc(C(=O)/C=C/C(=O)N(CC(=O)NC2CCCCC2)Cc2ccccc2)c(O)c1	1.4µM	-
O=C(C1CCCN(S(=O)(=O)c2ccc(Br)s2)C1)N1CCN(c2ccccc2F)CC1 (centres undefined)	-	.
O=C(CSc1nnc(-c2ccc(Br)o2)n1Cc1ccccc1)c1ccccc1F	35µM	-
COCCCn1c(SCC(=O)Nc2ccc(NC(=O)c3ccco3)c(OC)c2)nc2ccccc2c1=O	40µM	-
Clc1ccc2nc(NCc3ccccc3)c3nncn3c2c1	-	.
COc1ccc(OC)c(C2NC(=O)NC(C)=C2C(=O)Nc2ccc(F)cc2)c1 (centres undefined)	-	.
COc1ccc(N2CCN(C(CNC(=O)CC(C)C)c3ccc4c(c3)OCO4)CC2)cc1 (centres undefined)	-	.
COc1ccccc1CN1C(=O)CN(C2CCCCCC2)C(=O)C1c1ccc(C)cc1 (centres undefined)	-	.
SMILES	Sm TGR inh	SARS PLP yeast
CN(C)c1ccc(C=C(C#N)C#N)cc1	-	-
Cc1ccc(CS(=O)(=O)c2ncc(Cl)c(C(=O)Nc3nnc(C(C)C)s3)n2)cc1	18µM	-
O=C1C=C(N2CCOCC2)c2ccccc2C1=O	?	-
CCOc1ccc(C2C(C(N)=O)=C(C)Nc3nc(SCc4ccccc4)nn32)cc1 (centres undefined)	-	.
COc1cc(OC)cc(C(=O)Oc2c(Sc3ccccc3)c(C)nn2C(C)(C)C)c1	-	.
Cc1occc1-c1nnc(SCC(=O)N2CCCCC2)n1C	-	-
Cc1ccc(NC(=O)CN2C(=O)CCn3nc(-c4cccn4C)cc32)cc1	-	.
O=C(CSc1nc(-c2ccccc2)nc2c1Cc1ccccc1O2)N1CCCCC1	-	.
COc1ccc(N2C(=O)C(Cl)=C(Nc3c(C)n(C)n(-c4ccccc4)c3=O)C2=O)cc1	0.891µM	-
COc1cc(C(=O)NCc2ccc3[nH]c(C)cc3c2)cc(OC)c1OC	?	-
O=C(NC1CCCC1)c1ccc(CS(=O)(=O)Cc2ccccc2Cl)o1	-	?
CN(Cc1ccccc1)C(=O)c1nc[nH]c1C(=O)N1CCc2ccccc2C1	35µM	-
Oc1ccc(CN2CCCc3ccccc32)c2cccnc12	0.1µM	-
Clc1cccc(-n2ncc3c(NCCCN4CCOCC4)ncnc32)c1	-	.
CCN1CCN(C(=O)C(C)Nc2cc(Cl)c(OC)cc2OC)CC1 (centres undefined)	20µM	-
CCCN1CCC(NC(=O)Nc2ccc([N+](=O)[O-])cc2)CC1	-	-
COc1ccccc1N1CCN(Cc2ccc(O)c3ncccc23)CC1	50.1µM	-
CC(=O)OCC1=C(C(=O)O)N2C(=O)C(NC(=O)CCn3nc(C)c(Cl)c3C)C2SC1 (centres undefined)	28µM	-
COc1cc2cnc(-c3ccccc3)c(-c3cc(OC)c(OC)c(OC)c3)c2cc1OC	3.2µM	-
Cc1ccc(CSCCNC(=O)C2CCN(S(=O)(=O)Cc3ccccc3)CC2)cc1	-	.
O=S(=O)(c1ccc(F)cc1)c1nc(-c2ccccc2F)oc1N1CCCCC1	10µM	-
CCCc1nn2c(=O)cc(COC(=O)c3ccccc3NC(=O)c3ccc(OCC)cc3)nc2s1	-	.
CCOC(=O)[C@H]1[C@H]2COc3ccc(OC)cc3[C@@H]2N2C(=O)CN(Cc3ccc(OC)cc3)C(=O)[C@@]12C	50µM	?

Screening data as filed in PubChem BioAssay.
